The panel holds about 83,000 compounds, 20% with a hit somewhere; the sample as a whole holds those more often.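 Single-concentration screen, 48 h exposure, 96-well plates. Endpoint: percent growth. Below 10 = active.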 The source made the active and inactive calls.
Experiments:
Assay in all cases: NCI-60 one-dose screen, 48 h (100 = growth as untreated, 0 = no growth, -100 = all killed)
Settings in all cases: 10 µM unless noted
[1] = test system: SR leukemia
[2] = test system: RPMI-8226 leukemia
[3] = test system: OVCAR-8 ovarian
[4] = test system: OVCAR-5 ovarian
[5] = test system: OVCAR-4 ovarian
[6] = test system: SK-OV-3 ovarian
[7] = test system: IGROV1 ovarian
[8] = test system: OVCAR-3 ovarian
[9] = test system: HS 578T breast
[10] = test system: NCI/ADR-RES ovarian

Measured: growth

COc1cc(CNC(=O)/C=C/C=C/c2ccc3c(c2)OCO3)ccc1OCc1cn(-c2ccc(C)c(C)c2)nn1
inactive: [1] 81.5% | [2] 86.3% | [3] 71.3% | [4] 104% | [5] 46.7% | [6] 86.5% | [7] 76.1% | [8] 82.8% | [9] 91.4% | [10] 80.5%

O=C1c2cc(Cl)ccc2S(=O)(=O)c2c(NCCCNCCO)nc3ccccc3c21
active: [1] -9.98% | [2] -22.2% | [3] -5.81% | [4] -18% | [5] -32.2% | [7] 8.88% | [8] -91.9% | [9] -2.81%
inactive: [6] 75.7% | [10] 40.6%

CCn1c(SCC(=O)c2ccc(Br)cc2)nnc1-c1ccncc1
inactive: [1] 98.3% | [2] 103% | [3] 109% | [4] 108% | [5] 101% | [6] 118% | [7] 115% | [8] 106% | [9] 105% | [10] 107%

S=C1CCSC(=S)N1CCCN1C(=S)CCSC1=S
active: [2] 3.38%
inactive: [1] 21% | [3] 55.3% | [4] 82.8% | [5] 83.7% | [6] 112% | [7] 85.8% | [8] 34.1% | [9] 83.2% | [10] 80.7%

CCOC(=O)c1nc(Nc2ccc(NC(=O)Nc3ccc(F)cc3)cc2)c2ccccc2n1
inactive: [1] 90.2% | [2] 109% | [3] 106% | [4] 108% | [5] 114% | [6] 100% | [7] 102% | [8] 102% | [9] 99.9% | [10] 92.7%

COc1cc(N2C(=O)[C@H](O)C2c2ccc(SC)cc2)cc(OC)c1OC (stereo not given in full)
active: [1] 3.99% | [2] 9.69% | [3] 6.99% | [6] 3.02% | [8] -11.9%
inactive: [4] 80.3% | [5] 56.5% | [7] 31.4% | [9] 34.9% | [10] 14.2%

O=C(c1ccccc1)C1C(=O)N2C(=S)N(c3ccccc3)C(=O)C2C1c1ccc(Cl)cc1 (stereo not given)
inactive: [1] 101% | [2] 103% | [3] 94.8% | [4] 102% | [5] 90.8% | [6] 88% | [7] 54.2% | [8] 95.6% | [9] 88.9% | [10] 96.4%

COc1ccc(OC)c(C(=O)/C=C/c2cc3c(c(OC)c2OC)OCO3)c1
active: [2] 6.09%
inactive: [1] 17.8% | [3] 58.1% | [4] 121% | [5] 63.4% | [6] 79.1% | [7] 71.5% | [8] 59.4% | [9] 75.9% | [10] 63.1%

CCCCCCCCCCCCCCCCCCOc1ccccc1CC(=O)NCC[N+]1(C)CCCC1
inactive: [1] 23% | [2] 52.7% | [3] 49.7% | [4] 22.9% | [5] 42.5% | [6] 77.4% | [8] 39% | [9] 60.7% | [10] 103%
active: [7] -21.5%

O=[N+]([O-])C1C(c2ccccc2)C12c1ccccc1-c1ccccc12 (stereo not given)
active: [1] -14.8% | [2] -17.3% | [3] -28% | [6] 2.18% | [8] -31.2% | [10] -27.4%
inactive: [4] 23.9% | [5] 57.2% | [7] 20.5% | [9] 38.6%

CCN(CC)CCCN1C(=O)c2c(c(C)c3c(oc4cc(O)ccc43)c2C)C1=O
active: [1] 8.28% | [2] -30% | [3] -39.4% | [4] -77.2% | [5] -50.2% | [7] -74.5% | [10] -40.4%
inactive: [6] 105% | [8] 118% | [9] 101%

COc1ccc(/C=N/NC(=O)CCN2c3ccccc3Sc3ccccc32)cc1
inactive: [1] 33.8% | [2] 94% | [3] 99.3% | [4] 86.3% | [5] 89.6% | [6] 97.1% | [7] 66.3% | [8] 76.4% | [9] 85.9% | [10] 69.4%

Brc1ccc(-n2cc(-c3nn[nH]n3)c(-c3cccs3)n2)cc1
inactive: [1] 110% | [2] 99.3% | [3] 98.8% | [4] 100% | [5] 100% | [6] 93.5% | [7] 93.2% | [8] 105% | [9] 96.3% | [10] 107%

O=C(O)c1ccc(-n2cc(/C=N/Nc3ccc(F)cc3)c(-c3cc4ccccc4oc3=O)n2)cc1
inactive: [1] 51.9% | [2] 90.4% | [3] 84.5% | [4] 82.4% | [5] 91.1% | [6] 94.1% | [7] 74% | [8] 82.4% | [9] 95.3% | [10] 77.9%

CS(=O)(=O)c1cccc(-c2c(-c3cccc(OS(N)(=O)=O)c3)nc3sccn23)c1
inactive: [1] 85.1% | [2] 113% | [3] 95.2% | [4] 99.8% | [5] 101% | [6] 121% | [7] 97.9% | [8] 106% | [9] 103% | [10] 103%

Cn1c(O)c(C=NCCN=Cc2c(O)n(C)c(=O)n(C)c2=O)c(=O)n(C)c1=O
active: [1] -21.9%
inactive: [2] 80.6% | [3] 103% | [4] 83.7% | [5] 112% | [6] 107% | [7] 106% | [8] 102% | [9] 112% | [10] 104%

CCCCN1C(=O)/C(=c2\sc3n(c2=O)C2C(NN=3)N(CC)C(=O)N2CC)c2ccccc21 (stereo not given)
inactive: [1] 11% | [4] 25.8% | [5] 37.5% | [6] 24.5%
active: [2] 4.61% | [3] -12.5% | [7] 2.64% | [8] -31.5% | [9] 6.5% | [10] -9.17%

O=C(/C=C/c1ccc(Cl)cc1)c1cccc(Nc2nc(Nc3ccccc3)nc(Nc3ccccc3)n2)c1
inactive: [1] 60.5% | [3] 94.9% | [4] 92.9% | [5] 83.6% | [6] 108% | [7] 13.5% | [8] 84.7% | [9] 92.7% | [10] 91.9%
active: [2] -43.9%

CNC(=O)c1cc(Oc2ccc3c(c2)sc2nc(-c4cc(OC)c(OC)c(OC)c4)cn23)ccn1
inactive: [1] 35.5% | [2] 21% | [3] 49.1% | [4] 104% | [5] 46.2% | [6] 77.7% | [7] 72.7% | [8] 71.9% | [9] 70.2% | [10] 63.5%

COc1ccc(-c2nc3c(c(-c4ccccc4)nn3-c3ccccc3)c(-c3ccc(N4CCOCC4)cc3)c2C#N)cc1
inactive: [1] 110% | [2] 89.8% | [3] 105% | [4] 102% | [5] 106% | [6] 119% | [7] 109% | [8] 115% | [9] 106% | [10] 111%

CCOC(=O)c1cn2ncnc(Oc3ccc(NC(=O)NC4CCCCC4)c(Cl)c3)c2c1C
active: [5] -0.664%
inactive: [1] 73.8% | [2] 90.9% | [3] 74% | [4] 93.5% | [6] 108% | [7] 81.4% | [8] 109% | [9] 36.1% | [10] 59%

CC1(C)CC2=C3C=C[C@@H]4[C@@]5(C)CCC(=O)C(C)(C)[C@@H]5CC[C@@]4(C)[C@]3(C)CC[C@@]2(C(=O)O)CC1=O
inactive: [1] 71.7% | [2] 31.8% | [3] 89.6% | [4] 93.2% | [5] 64.5% | [6] 84.3% | [7] 85.3% | [8] 60.1% | [9] 95.6% | [10] 93.5%

O=S(=O)(Nc1cc(Br)c(O)c2ccccc12)c1ccc(F)cc1
inactive: [1] 11.6% | [2] 27.2% | [4] 113% | [6] 99.7% | [7] 81.4% | [9] 98.3%
active: [3] 3.09% | [5] -97.5% | [8] -0.424% | [10] 4.65%

CC[C@@H](C(=O)[C@@H](C)[C@@H](O)[C@H](C)[C@@H]1O[C@@H]([C@@H](CC)C(=O)NCCc2ccc(F)cc2)CC[C@@H]1C)C1O[C@]2(C=CC(=O)[C@]3(CC[C@@](C)([C@H]4CC[C@](O)(CC)[C@H](C)O4)O3)O2)[C@H](C)C[C@@H]1C (stereo not given in full)
inactive: [1] 41.9% | [3] 32.2% | [4] 67.7% | [6] 44.7% | [7] 26.3% | [8] 10.5% | [9] 48.1% | [10] 29.6%
active: [2] 7.59% | [5] -2.57%

C/C(=N\NC(=O)c1ccccc1O)c1cccc(/C(C)=N/NC(=O)c2ccccc2O)n1
inactive: [1] 16.6% | [2] 41.4% | [3] 32.3% | [4] 78.9% | [5] 35.4% | [6] 45.6% | [7] 61.8% | [9] 69.3% | [10] 59.1%
active: [8] 9.77%

Cc1ccc(C2=Nc3c(N)ncnc3NC(c3ccc4c(c3)OCO4)C2)cc1 (stereo not given)
inactive: [1] 15.8% | [2] 40.1% | [3] 81% | [4] 74.6% | [5] 87.6% | [6] 78.3% | [7] 32% | [8] 37.8% | [9] 78% | [10] 17.8%
